Among the data in PubChem BioAssay (NCI) are growth values, retold here.

Compounds without any hit were thinned out: in the full panel of roughly 83,000, 20% have a hit.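 The test compound was applied at a single concentration to cells in 96-well plates for 48 hours, and percent growth was recorded.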 Unmarked numbers belong to inactive results. Active and inactive are the calls of the source. How the source made its calls: active means growth percent below 10; inactive means the rest.

Some test systems named below: NCI-H23 lung; NCI-H226 lung; NCI-H322M lung; HOP-62 NSCLC; NCI-H460 lung; HOP-92 NSCLC; 786-0 renal; COLO 205 colon; DU-145 prostate; MALME-3M melanoma; MDA-MB-231 breast; RXF 393 renal; SF-268 CNS; SF-295 CNS; SF-539 CNS; M14 melanoma; A549/ATCC NSCLC; UACC-257 melanoma; K-562 leukemia.
Common to all, as to assay: NCI-60 one-dose screen, 48 h (100 = growth as untreated, 0 = no growth, -100 = all killed)
Details in all cases: 10 µM unless noted

Regarding `O=C(Nc1cccc(-n2ccc3c(NC(=O)c4ccccc4)nccc32)c1)c1ccc(Cl)c(Cl)c1`, the growth was -31.3% (active) in the experiment on NCI-H23 lung; 31.1% with NCI-H226 lung; -61.6% (active) with NCI-H322M lung; -82.2% (active) in the experiment with HOP-62 NSCLC; -67.8% (active) with NCI-H460 lung; -31.9% (active) in the experiment on HOP-92 NSCLC. Also, the growth is -93% (active) in the experiment with 786-0 renal; -27.7% (active) with COLO 205 colon; -73.3% (active) in the experiment with DU-145 prostate; -56% (active) in the experiment on MALME-3M melanoma; -53.9% (active) in the experiment with MDA-MB-231 breast; -92.7% (active) with RXF 393 renal. Further, the growth in the experiment on SF-268 CNS is -55% (active); in the experiment with SF-295 CNS it was -69.8% (active); in the experiment on SF-539 CNS it was -71.2% (active); with M14 melanoma, -83.4% (active).

With `O=C(CCCN1CCC(O)(c2ccc(Br)cc2)CC1)c1ccc(F)cc1`, the growth in the experiment on NCI-H23 lung was 68.3%; in the experiment with NCI-H226 lung, 99.5%; in the experiment on NCI-H322M lung it was 81.8%; with HOP-62 NSCLC it was 64.3%; in the experiment with NCI-H460 lung, 76.8%; in the experiment on HOP-92 NSCLC it was 98.9%. In addition, the growth with A549/ATCC NSCLC is 73.5%; with 786-0 renal, 69%; in the experiment with MALME-3M melanoma, 86.8%; with MDA-MB-231 breast it was 40.7%; in the experiment with RXF 393 renal, 49.8%; with SF-268 CNS it was 83.4%. For the same molecule, the growth is 54.7% in the experiment with SF-295 CNS, 77.8% in the experiment with SF-539 CNS, -21.9% (active) in the experiment with UACC-257 melanoma and 18.6% in the experiment with M14 melanoma.

In the case of `ClCCn1cnc2c(SCc3ccccc3Cl)ncnc21`, the growth in the experiment on NCI-H23 lung was 53.1%; in the experiment on NCI-H226 lung, 57%; in the experiment with NCI-H322M lung it was 40.4%; in the experiment on HOP-62 NSCLC, 64%; in the experiment on NCI-H460 lung, 2.49% (active); in the experiment with HOP-92 NSCLC, 62.3%. Moreover, the growth was 40.1% with A549/ATCC NSCLC; 33% in the experiment on 786-0 renal; 41.7% in the experiment on COLO 205 colon; 25.4% in the experiment on DU-145 prostate; 13% with K-562 leukemia; 43% in the experiment on MALME-3M melanoma. For the same molecule, the growth was 66.5% in the experiment with MDA-MB-231 breast; 31.3% in the experiment on SF-268 CNS; 8.93% (active) in the experiment on SF-295 CNS; 30.9% with SF-539 CNS; 58.7% in the experiment on UACC-257 melanoma.

For the molecule `CCCCCc1c(C)[nH]c(/C=C2\N=C(c3ccc[nH]3)C=C2Oc2ccc(OC)cc2)c1C`, the growth with NCI-H23 lung was -67.1% [100 µM] (active); in the experiment with NCI-H226 lung, -15.7% [100 µM] (active); with NCI-H322M lung, -6.72% [100 µM] (active); in the experiment on HOP-62 NSCLC, -54.5% [100 µM] (active); in the experiment with NCI-H460 lung, -46.1% [100 µM] (active); in the experiment with HOP-92 NSCLC, -12.6% [100 µM] (active). Moreover, the growth in the experiment on 786-0 renal was -92.2% [100 µM] (active); in the experiment with COLO 205 colon, -83.9% [100 µM] (active); in the experiment with DU-145 prostate, -59.2% [100 µM] (active); in the experiment with K-562 leukemia, -14.6% [100 µM] (active); in the experiment on MALME-3M melanoma it was -75.4% [100 µM] (active); in the experiment with MDA-MB-231 breast, -71.2% [100 µM] (active). Moreover, the growth in the experiment on RXF 393 renal was -68.3% [100 µM] (active); in the experiment with SF-268 CNS it was -83.5% [100 µM] (active); in the experiment on SF-295 CNS it was -82.1% [100 µM] (active); in the experiment on M14 melanoma, -94.7% [100 µM] (active).

Consider `COc1cc2c(cc1OC)-c1cc(OC)c(OC)cc1C(CN(C)C)C2` (stereo not given), for which the growth is 51.8% [100 µM] in the experiment with NCI-H23 lung; 18.4% [100 µM] in the experiment with NCI-H226 lung; 38.9% [100 µM] in the experiment with NCI-H322M lung; -57.2% [100 µM] (active) in the experiment on HOP-62 NSCLC; 67.7% [100 µM] with NCI-H460 lung; 21.4% [100 µM] in the experiment on HOP-92 NSCLC. Also, the growth was 16.9% [100 µM] with 786-0 renal; 100% [100 µM] in the experiment on COLO 205 colon; 45.3% [100 µM] in the experiment with DU-145 prostate; 77.6% [100 µM] in the experiment with K-562 leukemia; 44.1% [100 µM] in the experiment with MALME-3M melanoma; 39.7% [100 µM] in the experiment with MDA-MB-231 breast. The growth was 41.6% [100 µM] in the experiment with RXF 393 renal, 39% [100 µM] with SF-268 CNS, 4.33% [100 µM] (active) in the experiment with SF-295 CNS and 69.5% [100 µM] with M14 melanoma.

`FC(F)(F)c1cc(-c2nnc3n2N=C(Cl)CS3)cc(C(F)(F)F)c1`: the growth with NCI-H23 lung was 93%; with NCI-H226 lung, 99.8%; with NCI-H322M lung, 111%; with HOP-62 NSCLC it was 98.5%; with NCI-H460 lung, 107%; in the experiment on HOP-92 NSCLC, 102%. For the same molecule, the growth was 93.5% with 786-0 renal; 96.5% in the experiment on COLO 205 colon; 112% in the experiment on DU-145 prostate; 83.4% with K-562 leukemia; 99% in the experiment with MALME-3M melanoma; 112% with MDA-MB-231 breast. The growth is 115% in the experiment with SF-268 CNS and 109% in the experiment on SF-539 CNS.

For `O=[N+]([O-])c1ccc(Sc2nc(Cl)nc(NC3CCCC3)n2)cc1`, the growth is -70.2% [100 µM] (active) with NCI-H23 lung; -44.4% [100 µM] (active) in the experiment with NCI-H226 lung; -92.2% [100 µM] (active) with NCI-H322M lung; -78.9% [100 µM] (active) in the experiment on HOP-62 NSCLC; -51.1% [100 µM] (active) in the experiment with NCI-H460 lung; -74.7% [100 µM] (active) in the experiment with HOP-92 NSCLC. The growth is -83.5% [100 µM] (active) in the experiment on 786-0 renal; -61.5% [100 µM] (active) with COLO 205 colon; -100% [100 µM] (active) with DU-145 prostate; -32.1% [100 µM] (active) in the experiment on K-562 leukemia; -80.9% [100 µM] (active) in the experiment on MALME-3M melanoma; -90.3% [100 µM] (active) in the experiment on MDA-MB-231 breast. In addition, the growth was -75.4% [100 µM] (active) with RXF 393 renal, -93% [100 µM] (active) in the experiment with SF-268 CNS, -93.9% [100 µM] (active) with SF-295 CNS and -94.6% [100 µM] (active) with M14 melanoma.

`ClC1=NC(Cl)C(Cl)=N/C1=N\c1ncn[nH]1` (stereo not given): the growth is 62.8% with NCI-H23 lung; 106% in the experiment on NCI-H226 lung; 89.2% with NCI-H322M lung; 39.3% in the experiment on HOP-62 NSCLC; 73.3% in the experiment on NCI-H460 lung; -60% (active) in the experiment with HOP-92 NSCLC. Further, the growth was 81.2% in the experiment on 786-0 renal; -76.4% (active) in the experiment on COLO 205 colon; -78.9% (active) in the experiment on DU-145 prostate; -48% (active) in the experiment on K-562 leukemia; -64.3% (active) with MALME-3M melanoma; 72.7% with MDA-MB-231 breast. For the same molecule, the growth in the experiment on RXF 393 renal was -64.6% (active); in the experiment on SF-268 CNS, 33.8%; in the experiment on SF-295 CNS, 101%; with SF-539 CNS, 67.5%; with M14 melanoma it was 39.2%.

On to `COc1ccc(/C=C/c2nc(NCCCN(C)C)c3ccccc3n2)cc1`, for which the growth in the experiment with NCI-H23 lung is 73.6%; in the experiment with NCI-H226 lung it was 103%; with NCI-H322M lung it was 82.7%; in the experiment on HOP-62 NSCLC it was 83.9%; with NCI-H460 lung, 33.2%; with HOP-92 NSCLC it was 0.889% (active). Also, the growth was 91.2% with A549/ATCC NSCLC; 78% in the experiment with 786-0 renal; 85.9% in the experiment with COLO 205 colon; 96.5% with DU-145 prostate; -75.3% (active) in the experiment on K-562 leukemia; 25.9% in the experiment with MALME-3M melanoma. Besides, the growth was 18.7% in the experiment on MDA-MB-231 breast; 55% in the experiment with SF-268 CNS; 65.8% with SF-295 CNS; 47.5% in the experiment with SF-539 CNS; 97.3% in the experiment on UACC-257 melanoma.
